Source: PubChem (National Center for Advancing Translational Sciences (NCATS))
TDP1 cell CPT – DT40-hTDP1 cell growth loss with CPT | actives 12% (n = 420,000) | chicken DT40 Tdp1-/-;hTDP1 cells + 20 nM CPT, ATP luminescence, 48 h | AID 686979 | Potency, µM (titrated, usually from 46.2 µM), inactives show at the highest dose activity change, negative = growth inhibition, most hits filed as inhibitors; also: potency is read from the fitted curve at half-maximal effect; % is scaled to controls: 0 for no effect and ±100 for the full control effect; nearly all actives have a fitted effect of over 55% in size
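Chicken DT40 Tdp1-/- cells complemented with human TDP1, 400 cells/well, exposed to compounds plus 20 nM camptothecin for at least 48 h at 37 C; viability read as ATP content by CellTiter-Glo luminescence.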
HepG2 tox – HepG2 cytotoxicity, counter-screen for TGF-b inhibitors; HepG2 CAGA-GFP viability, ATP luminescence, 18 h; AID 588856; Potency, µM (doses to about 46.1 µM), without a hit: at the top dose activity change, negative = cytotoxicity, hits mostly cytotoxic; actives 0.76% (n = 410,000); also: potency is read from the fitted curve at half-maximal effect
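HepG2 CAGA-GFP cells (1000/well, DMEM with 1% FBS) received compound, then TGF-beta at 500 pg/mL final, and were incubated 18 hours at 37 degrees C. Viability was read by CellTiter-Glo luminescence. Media-only wells were set as complete cell-killing and DMSO as no toxicity.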
DT40 TDP1 no CPT – qHTS for Inhibitors of human tyrosyl-DNA phosphodiesterase 1 (TDP1): qHTS in cells in absence of CPT; DT40 Tdp1-/- hTDP1 cells, no CPT, ATP luminescence, 48 h; Potency, µM (highest dose often 46.2 µM), without a hit: at the top dose activity change, negative = growth inhibition, hits mostly inhibitors; actives 15% (n = 420,000); also: potency is read from the fitted curve at half-maximal effect; % is scaled to controls: 0 for no effect and ±100 for the full control effect; nearly all actives have a fitted effect of over 55% in size
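Cells were dispensed at 400 per well, compounds added by pin tool, plates incubated ≥48 hr at 37 °C, then CellTiter-Glo added for 30 min at room temperature before luminescence reading. Line: DT40 Tdp1-/- complemented with hTDP1; camptothecin omitted.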
TGFb SMAD3 inh – inhibitors of TGF-b signaling; AID 588855; Potency, µM (series often up to 46.1 µM), inactives show at the top dose activity, negative = inhibition, actives largely listed as inhibitors; actives 1.2% (n = 410,000); HepG2 CAGA-GFP TGF-b/SMAD3 reporter, GFP fluorescence, 18 h; TGF-beta stimulated, 500 pg/mL final; also: potency is read from the fitted curve at half-maximal effect; % is scaled to controls: 0 for no effect and ±100 for the full control effect; nearly all actives have a fitted effect of over 65% in size
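Per well, imaged GFP fluorescence of HEPG2 CAGA-GFP cells gives the signal; cells get compound, then TGF-beta (500 pg/mL final), 18 h at 37 degrees C; %Activity versus -TGF-beta and +DMSO controls.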
ASM inhibitor – inhibitors of human secretory acid sphingomyelinase; actives 0.006% (n = 340,000); P17405; Potency, µM (titrated, usually from 57.5 µM), for inactives: at the top dose activity change, negative = inhibition, actives largely listed as inhibitors; placental ASM, HMU-PC fluorogenic substrate, 60 min; AID 504937; also: potency is read from the fitted curve at half-maximal effect
Target sequence (P17405 47-631 limits assumed): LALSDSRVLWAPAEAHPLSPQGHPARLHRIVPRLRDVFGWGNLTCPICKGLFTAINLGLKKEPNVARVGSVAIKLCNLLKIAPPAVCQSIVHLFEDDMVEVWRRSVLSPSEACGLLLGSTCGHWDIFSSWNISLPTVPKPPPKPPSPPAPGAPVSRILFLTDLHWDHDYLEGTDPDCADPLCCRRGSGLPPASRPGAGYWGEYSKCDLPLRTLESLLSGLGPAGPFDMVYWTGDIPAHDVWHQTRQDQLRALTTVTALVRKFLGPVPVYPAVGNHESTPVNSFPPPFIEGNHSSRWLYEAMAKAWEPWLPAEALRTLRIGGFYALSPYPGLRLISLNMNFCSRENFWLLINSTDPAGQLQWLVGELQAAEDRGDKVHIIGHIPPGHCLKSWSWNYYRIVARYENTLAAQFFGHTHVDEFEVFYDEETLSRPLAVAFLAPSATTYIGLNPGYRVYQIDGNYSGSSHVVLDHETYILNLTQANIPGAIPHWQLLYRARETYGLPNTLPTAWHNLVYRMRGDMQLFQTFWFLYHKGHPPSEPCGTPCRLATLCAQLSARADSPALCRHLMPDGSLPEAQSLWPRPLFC
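Fluorescence read-out (Ex 386 nm, Em 447 nm) after stopping the reaction at pH 10. Enzyme: ASM from human placenta; substrate HMU-PC0, 9 uM final; 60 min, 37 °C. Compound preincubation 10 min, ambient temperature.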
IL-1B inflam inh – inhibitors of inflammasome signaling (IL-1 beta secretion); THP-1 LPS/ATP IL-1B secretion, AlphaLISA, 16 h; hits give low values; activity change, % at 57.5 µM; actives 4.7% (n = 360,000); in the data active = activity change below about -50%; inconclusive = mostly about -30% to -49%; also: % is scaled to controls: 0 for no effect and ±100 for the full control effect
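THP-1 cells pretreated 1 hr with compounds (up to 57.5 uM final), then stimulated with LPS (250 ng/mL final) plus ATP (1.25 mM final); secreted IL-1B measured by AlphaLISA after 16 hr, decreased signal indicating inhibition.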
The depositor's hits bear a star; i = inactive; ? = inconclusive; nt = no result given. In the library only some 19% were active in any assay of this set; here they are far more common. Unless noted, calls follow the shape of the dose curve; as a rule, active = well fitted curve in the direction sought with a large enough effect; inconclusive = small, poorly fitted or top-dose-only effect, or another doubt; inactive = no such curve, though single readings can be large; an effect the other way counts as inactive or inconclusive.

SMILES	TDP1 cell CPT	HepG2 tox	DT40 TDP1 no CPT	TGFb SMAD3 inh	ASM inhibitor	IL-1B inflam inh
Oc1ccccc1C=NNC(=S)NN=Cc1ccccc1O	5.2µM*	-24%	4.6µM*	?	-3%	87
C/C(=N\Nc1cccc(Cl)c1)C1(C)N(O)C(C)(C)C(c2ccco2)=[N+]1[O-] (configuration not stated)	?	-39%	?	?	-2%	-23
CCC1CN(C(=O)N2CCC(C(=O)NCc3ccccc3OC)CC2)c2cc(C)ccc2O1 (configuration not stated)	16µM*	2%	?	-1%	5%	5
COc1ccc(S(=O)(=O)N2CCN(Cc3ccc(OC)c(OC)c3)CC2)cc1	-35%	-16%	?	-4%	-4%	-23
CC(Oc1cccnc1[N+](=O)[O-])C(=O)N1CCc2ccccc21 (configuration not stated)	-15%	-18%	?	-12%	-2%	-5
CCOC(=O)C1CCCN(C(=O)c2nn(-c3ccc(C)cc3)c(=O)c3c2c2ccccc2n3C)C1 (configuration not stated)	?	0%	?	20%	nt	nt
Cc1cccc(C(=O)NN/C=C/C(=O)c2ccccc2)c1	?	4%	26µM*	?	-1%	70
CC(C)(C)OC(=O)N1CCC(c2c(C(=O)NC3CCCCC3)cnn2-c2ccc(F)cc2F)CC1	21µM*	-1%	?	-29%	nt	nt
O=C(CCc1nc2sc3c(c2c(=O)[nH]1)CCCC3)NCCc1ccc(Cl)cc1	-3%	-2%	?	-13%	nt	17
Cc1ccc(C(C)C)c(OCc2ccc(C(=O)Nc3ccc(S(N)(=O)=O)cc3C)o2)c1	?	-96%	?	?	nt	nt
O=C(c1ccc(Cl)c(S(=O)(=O)N2CCc3ccccc32)c1)N1CCN(c2ccccc2O)CC1	?	-19%	23µM*	?	?	-73*
O=C(c1ccc(-n2cnnn2)cc1)N(C1CCCCC1)C1CCCCC1	0%	-6%	-21%	-12%	-1%	0
CC(C)C(=O)NC(NC(=S)Nc1ccc(S(N)(=O)=O)cc1)C(Cl)(Cl)Cl (configuration not stated)	-7%	5%	2%	2%	-1%	-13
Cc1ccc(NC(=S)NC2CCSc3ccccc32)cc1C (configuration not stated)	16µM*	-11%	?	16µM*	-6%	-81*
CCc1ccc(S(=O)(=O)Nc2c(C)nn(C)c2C)cc1	11µM*	1%	11µM*	-39%	4%	19
COc1ccc(NC(=O)COC(=O)CCc2cc(OC)c(OC)c(OC)c2)c([N+](=O)[O-])c1	-23%	-3%	10%	7%	-5%	4
O=C(CN1CCC(Cc2ccccc2)CC1)NC(=O)NCc1ccccc1	-3%	-18%	-23%	?	-3%	-52*
CC(=O)OCCCN(C)CC/C=C1/c2ccccc2CSc2ccccc21	?	-41%	?	?	-3%	-70*
COc1ccccc1Nc1ncnc2c1nc1n2CCCC1	7.3µM*	-28%	8.2µM*	-11%	nt	nt
C/C(=N\NC(=O)c1cccc(N/N=C(\C)c2cc(O)ccc2O)c1)c1cc(O)ccc1O	12µM*	-50%	16µM*	?	?	0
O=Cc1ccccc1-c1cn(CCCOCc2ccccc2)nn1	?	1%	?	-6%	10%	12
COc1ccc(C2c3c(n(C)c4ccccc34)C(=O)N2CC(=O)Nc2cc(Cl)ccc2C)cc1 (configuration not stated)	?	-17%	21µM*	0%	nt	nt
C[C@@H](NC(=O)[C@@H]1Cc2ccccc2CN1)C(=O)Nc1ccc2c(c1)OCCO2	?	-17%	?	2%	2%	2
COc1ccc(NC(=O)c2ccc3c(c2)nnn3C2CCCC2)cc1Cl	-2%	-1%	-25%	1%	nt	nt
CCc1c(C)sc(NC(=O)CSc2nc3c(c(C(F)(F)F)n2)CCc2ccccc2-3)c1C#N	21µM*	-5%	?	-12%	8%	20
SMILES	TDP1 cell CPT	HepG2 tox	DT40 TDP1 no CPT	TGFb SMAD3 inh	ASM inhibitor	IL-1B inflam inh
COc1ccccc1-c1nnc2sc(COc3ccc(Cl)cc3)nn12	?	-30%	16µM*	-14%	-16%	-86*
CCOc1cccc(/C=N/NC(=S)Nc2cc(S(=O)(=O)N3CCOCC3)ccc2N2CCOCC2)c1O	5.8µM*	0%	5.8µM*	?	-2%	-15
CC(=O)c1ccc(N2C(=O)N(Cc3cccc(C(F)(F)F)c3)c3ccccc3S2(=O)=O)cc1	16µM*	-9%	15µM*	?	nt	nt
Cc1ccc2nc(NC(=O)CN3C(=O)NC4(CCCC4)C3=O)sc2c1	?	3%	?	-29%	nt	2
N#Cc1ccc(-c2csc(NNC(=O)c3ccc(Br)cc3)n2)cc1	5.2µM*	-40%	5.8µM*	?	-7%	-2
COc1ccc(-c2cc(C(=O)N3CCOCC3)no2)cc1	5%	-13%	-10%	-2%	26%	-2
O=C1OCCN1/N=C/c1ccc([N+](=O)[O-])o1	13µM*	-9%	15µM*	-27%	-2%	22
C=CCN1C(=O)OC2(CCCCC2)C1(C)O (configuration not stated)	-5%	6%	-21%	-1%	8%	7
COc1ccc(C(C)(NC(C)=O)c2nc(-c3cnc4ccccc4c3)cs2)cc1 (configuration not stated)	?	-2%	?	7%	nt	-12
COc1ccc(-c2nn(-c3ccccc3)cc2/C=N/NC(=O)c2cccc(S(=O)(=O)Nc3ccccc3OC)c2)cc1	-23%	-2%	-20%	2%	3%	i
O=C(CSc1ncnc2[nH]ncc12)Nc1cccc(Oc2ccccc2)c1	?	-13%	?	-2%	-15%	-90*
O=C(O)CCn1c(-c2ccccc2)cc2ccccc21	7%	12%	3%	29%	4%	21
C=CCNc1nc(Nc2ccc([N+](=O)[O-])cc2)nc(OC)n1	-3%	-13%	?	-7%	4%	-19
CCC(NC(=O)CCc1nnc(-c2cc(C)on2)o1)C12CC3CC(CC(C3)C1)C2 (configuration not stated)	21µM*	5%	16µM*	0%	0%	25
